The whole screen tested about 5,500 compounds, of which about 2,000 (36%) were called active. Inconclusive results (about 18%) are left out. Cut-off read from the data, not from the text of the source: active = normalized growth mostly below about 0.91 (no sharp cut-off); inconclusive = no clear call, values can overlap the other calls; inactive = mostly above about 0.92. The list shows a part of the results.
Test: chemical genetic growth profiling, strain panel (AID 1159580);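 note: tested at 20 µM; growth read once vehicle control cultures reached saturation at 30 °C; 1 = growth at the plate median or of vehicle wells; lower values mean less growth of the strain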
Settings: growth OD
[1] = S. cerevisiae deletion strains, locus YAL013W, strain DEP1, stronger effect = lower value
[2] = S. cerevisiae deletion strains, locus YBR229C, strain ROT2, stronger effect = lower value
[3] = S. cerevisiae deletion strains, locus YCL061C, strain MRC1, stronger effect = lower value
[4] = S. cerevisiae deletion strains, locus YDL101C, strain DUN1, stronger effect = lower value
[5] = S. cerevisiae deletion strains, locus YDL134C, strain PPH21, stronger effect = lower value
[6] = S. cerevisiae deletion strains, locus YDR150W, strain NUM1, stronger effect = lower value
[7] = S. cerevisiae deletion strains, locus YEL061C, strain CIN8, stronger effect = lower value
[8] = S. cerevisiae deletion strains, locus YGR078C, strain PAC10, stronger effect = lower value
[9] = S. cerevisiae deletion strains, locus YHR030C, strain SLT2, stronger effect = lower value
[10] = S. cerevisiae deletion strains, locus YHR087W, strain rtc3, stronger effect = lower value
[11] = S. cerevisiae deletion strains, locus YJR043C, strain POL32, stronger effect = lower value
[12] = S. cerevisiae deletion strains, locus YJR075W, strain HOC1, stronger effect = lower value
[13] = S. cerevisiae deletion strains, locus YLR039C, strain RIC1, stronger effect = lower value
[14] = S. cerevisiae deletion strains, locus YLR058C, strain SHM2 (second series), stronger effect = lower value
[15] = S. cerevisiae deletion strains, locus YLR085C, strain ARP6, stronger effect = lower value
[16] = S. cerevisiae deletion strains, locus YLR262C, strain YPT6, stronger effect = lower value
[17] = S. cerevisiae deletion strains, locus YML094W, strain GIM5, stronger effect = lower value
[18] = S. cerevisiae deletion strains, locus YMR219W, strain ESC1, stronger effect = lower value
[19] = S. cerevisiae deletion strains, locus YMR263W, strain SAP30, stronger effect = lower value
[20] = S. cerevisiae deletion strains, locus YNL153C, strain GIM3, stronger effect = lower value
[21] = S. cerevisiae deletion strains, locus YNL298W, strain CLA4 (second series), stronger effect = lower value
[22] = S. cerevisiae deletion strains, locus YNL322C, strain KRE1, stronger effect = lower value
[23] = S. cerevisiae deletion strains, locus YNR030W, strain Alg12, stronger effect = lower value
[24] = S. cerevisiae deletion strains, locus YOL006C, strain TOP1, stronger effect = lower value
[25] = S. cerevisiae deletion strains, locus YPL055C, strain LGE1, stronger effect = lower value
[26] = S. cerevisiae deletion strains, locus YPL241C, strain CIN2, stronger effect = lower value
[27] = S. cerevisiae deletion strains, locus YPR135W, strain CTF4, stronger effect = lower value
[28] = S. cerevisiae deletion strains, locus YKL190W, strain CNB1, stronger effect = lower value
[29] = S. cerevisiae strains, strain wild type, stronger effect = lower value
[30] = S. cerevisiae deletion strains, locus YJL187C, strain SWE1, stronger effect = lower value
[31] = S. cerevisiae deletion strains, locus YNL128W, strain TEP1, stronger effect = lower value

Measured: normalized growth

CC(C)(C)C(=O)N1CCN(c2ncccc2C(F)(F)F)CC1
inactive: [1] 0.988 | [2] 0.983 | [3] 0.998 | [4] 0.977 | [5] 0.967 | [6] 0.983 | [7] 0.96 | [8] 0.979 | [9] 0.853 | [10] 0.973 | [11] 0.997 | [12] 0.983 | [13] 0.914 | [14] 0.989 | [15] 0.941 | [16] 0.865 | [17] 0.939 | [18] 0.99 | [19] 1.02 | [20] 0.992 | [21] 0.966 | [22] 0.974 | [23] 0.963 | [24] 0.871 | [25] 0.959 | [26] 0.999 | [27] 0.787

N/C(CSc1ncccc1C(F)(F)F)=N/OC(=O)Nc1cccc(Cl)c1
inactive: S. cerevisiae deletion strains, locus YAR019C, strain CDC15, stronger effect = lower value 1 | S. cerevisiae deletion strains, locus YBL105C, strain PKC1, stronger effect = lower value 0.995 | S. cerevisiae deletion strains, locus YBR135W, strain CKS1, stronger effect = lower value 0.969 | S. cerevisiae deletion strains, locus YBR136W, strain MEC1, stronger effect = lower value 0.995 | S. cerevisiae deletion strains, locus YBR160W, strain CDC28, stronger effect = lower value 0.995 | S. cerevisiae deletion strains, locus YDL017W, strain CDC7, stronger effect = lower value 0.996 | S. cerevisiae deletion strains, locus YDL028C, strain MPS1, stronger effect = lower value 0.988 | [4] 0.993 | S. cerevisiae deletion strains, locus YDL108W, strain KIN28, stronger effect = lower value 0.996 | S. cerevisiae deletion strains, locus YDL132W, strain cdc53, stronger effect = lower value 0.98 | S. cerevisiae deletion strains, locus YDL214C, strain PRR2, stronger effect = lower value 0.877 | S. cerevisiae deletion strains, locus YDR052C, strain DBF4, stronger effect = lower value 1 | S. cerevisiae deletion strains, locus YDR054C, strain cdc34, stronger effect = lower value 0.987 | S. cerevisiae deletion strains, locus YDR226W, strain ADK1, stronger effect = lower value 0.983 | S. cerevisiae deletion strains, locus YDR477W, strain SNF1, stronger effect = lower value 0.857 | S. cerevisiae deletion strains, locus YER123W, strain YCK3, stronger effect = lower value 0.724 | S. cerevisiae deletion strains, locus YER133W, strain GLC7, stronger effect = lower value 0.82 | S. cerevisiae deletion strains, locus YFL009W, strain cdc4, stronger effect = lower value 0.996 | S. cerevisiae deletion strains, locus YFL029C, strain CAK1, stronger effect = lower value 0.992 | S. cerevisiae deletion strains, locus YFR003C, strain YPI1, stronger effect = lower value 0.995 | S. cerevisiae deletion strains, locus YFR019W, strain FAB1, stronger effect = lower value 0.946 | S. cerevisiae deletion strains, locus YFR028C, strain CDC14, stronger effect = lower value 0.991 | S. cerevisiae deletion strains, locus YGR040W, strain KSS1, stronger effect = lower value 0.881 | S. cerevisiae deletion strains, locus YGR052W, strain FMP48, stronger effect = lower value 0.793 | S. cerevisiae deletion strains, locus YGR092W, strain DBF2, stronger effect = lower value 0.836 | S. cerevisiae deletion strains, locus YHR079C, strain IRE1, stronger effect = lower value 0.788 | S. cerevisiae deletion strains, locus YHR082C, strain KSP1, stronger effect = lower value 0.946 | S. cerevisiae deletion strains, locus YHR205W, strain SCH9, stronger effect = lower value 0.875 | S. cerevisiae deletion strains, locus YIL147C, strain SLN1, stronger effect = lower value 0.995 | S. cerevisiae deletion strains, locus YJL095W, strain BCK1, stronger effect = lower value 0.618 | S. cerevisiae deletion strains, locus YJL128C, strain PBS2, stronger effect = lower value 0.967 | S. cerevisiae deletion strains, locus YJL157C, strain FAR1, stronger effect = lower value 0.94 | S. cerevisiae deletion strains, locus YJR016C, strain ILV3, stronger effect = lower value 0.989 | S. cerevisiae deletion strains, locus YJR066W, strain TOR1 (second series), stronger effect = lower value 0.71 | S. cerevisiae deletion strains, locus YJR066W, strain TOR1, stronger effect = lower value 0.841 | S. cerevisiae deletion strains, locus YKL048C, strain ELM1, stronger effect = lower value 0.977 | S. cerevisiae deletion strains, locus YKL067W, strain YNK1, stronger effect = lower value 0.897 | S. cerevisiae deletion strains, locus YKL101W, strain HSL1, stronger effect = lower value 0.911 | S. cerevisiae deletion strains, locus YKL193C, strain SDS22, stronger effect = lower value 0.987 | S. cerevisiae deletion strains, locus YKL203C, strain TOR2, stronger effect = lower value 0.93 | S. cerevisiae deletion strains, locus YLR133W, strain CKI1, stronger effect = lower value 0.926 | S. cerevisiae deletion strains, locus YLR403W, strain SFP1, stronger effect = lower value 0.904 | S. cerevisiae deletion strains, locus YML070W, strain DAK1, stronger effect = lower value 0.837 | S. cerevisiae deletion strains, locus YMR001C, strain CDC5, stronger effect = lower value 0.994 | S. cerevisiae deletion strains, locus YMR205C, strain PFK2 (second series), stronger effect = lower value 0.916 | S. cerevisiae deletion strains, locus YMR277W, strain FCP1, stronger effect = lower value 0.988 | S. cerevisiae deletion strains, locus YNL006W, strain LST8, stronger effect = lower value 1 | S. cerevisiae deletion strains, locus YNL020C, strain ARK1, stronger effect = lower value 0.919 | S. cerevisiae deletion strains, locus YNL161W, strain CBK1, stronger effect = lower value 0.986 | S. cerevisiae deletion strains, locus YNL207W, strain RIO2, stronger effect = lower value 0.988 | S. cerevisiae deletion strains, locus YNL222W, strain SSU72, stronger effect = lower value 0.997 | S. cerevisiae deletion strains, locus YNL307C, strain MCK1 (second series), stronger effect = lower value 0.923 | S. cerevisiae deletion strains, locus YOL078W, strain AVO1, stronger effect = lower value 0.994 | S. cerevisiae deletion strains, locus YOL136C, strain PFK27, stronger effect = lower value 0.916 | S. cerevisiae deletion strains, locus YOR061W, strain CKA2, stronger effect = lower value 0.931 | S. cerevisiae deletion strains, locus YOR119C, strain RIO1, stronger effect = lower value 0.885 | S. cerevisiae deletion strains, locus YOR231W, strain MKK1, stronger effect = lower value 0.749 | S. cerevisiae deletion strains, locus YOR329C, strain SCD5, stronger effect = lower value 0.986 | S. cerevisiae deletion strains, locus YPL031C, strain PHO85, stronger effect = lower value 0.836 | S. cerevisiae deletion strains, locus YPL153C, strain RAD53, stronger effect = lower value 0.717 | S. cerevisiae deletion strains, locus YPL204W, strain HRR25, stronger effect = lower value 0.78 | S. cerevisiae deletion strains, locus YPL209C, strain IPL1, stronger effect = lower value 0.99 | S. cerevisiae deletion strains, locus YPR025C, strain CCL1, stronger effect = lower value 0.988 | S. cerevisiae deletion strains, locus YPR106W, strain ISR1, stronger effect = lower value 0.984 | S. cerevisiae deletion strains, locus YPR111W, strain DBF20, stronger effect = lower value 0.974 | S. cerevisiae deletion strains, strain NNK1, stronger effect = lower value 0.99 | S. cerevisiae deletion strains, strain TSCII, stronger effect = lower value 0.991
active: [9] 0.582 | S. cerevisiae deletion strains, locus YLR113W, strain HOG1, stronger effect = lower value 0.819 | S. cerevisiae deletion strains, locus YNL183C, strain NPR1, stronger effect = lower value 0.384 | S. cerevisiae deletion strains, locus YPL256C, strain CLN2, stronger effect = lower value 0.845

N/C(=N/OS(=O)(=O)c1ccc(Cl)cc1)c1ccc(C(F)(F)F)cc1
inactive: [1] 0.957 | [2] 0.978 | [3] 0.946 | [4] 0.958 | [5] 0.978 | [6] 0.96 | [7] 0.997 | [8] 0.971 | [9] 0.915 | [10] 1.01 | [11] 0.97 | [12] 0.955 | [28] 0.981 | [13] 0.969 | [14] 0.976 | [15] 0.968 | [16] 0.999 | [17] 0.985 | [18] 0.99 | [19] 0.991 | [20] 0.976 | [21] 0.943 | [22] 0.967 | [23] 0.971 | [24] 0.897 | [25] 1.02 | [26] 0.965 | [27] 0.847 | [29] 0.973

COC(=O)c1cn(Cc2ccc(C(F)(F)F)cc2)cc(F)c1=O
inactive: [1] 1.02 | [2] 0.996 | [4] 0.996 | [6] 0.923 | [7] 0.998 | [8] 1 | [9] 1.08 | [10] 1 | [30] 1.04 | [11] 0.99 | [12] 1 | [13] 1.02 | [14] 0.996 | [15] 1.09 | [16] 1.04 | [17] 1.03 | [18] 1 | [19] 0.931 | [31] 1.01 | [20] 0.988 | [21] 1.02 | [22] 1.01 | [23] 1.02 | [24] 1.04 | [25] 0.921 | [26] 1.01 | [27] 1.05 | [29] 1.02

Cc1onc(-c2c(Cl)cccc2Cl)c1C(=O)N1CCN(c2ncccc2C(F)(F)F)CC1
inactive: [1] 1.01 | [2] 1 | [4] 1.03 | [5] 0.988 | [6] 0.997 | [7] 1.03 | [8] 1 | [9] 0.908 | [10] 1 | [30] 0.992 | [11] 0.966 | [12] 0.999 | [28] 1 | [13] 0.99 | [14] 0.983 | [15] 0.921 | [16] 0.964 | [17] 1.11 | [18] 0.991 | [19] 0.977 | [31] 1 | [20] 1 | [21] 0.997 | [22] 0.994 | [23] 0.966 | [24] 0.934 | [25] 1.06 | [26] 0.99 | [27] 1.08 | [29] 0.972

From PubChem BioAssay AID1159580 (chemical genetic matrix, 2015)
